Assay outcomes: PubChem BioAssay, several laboratories
In the library only some 3.1% were active in any assay of this set; here they are far more common.
14-3-3 Bad inh = inhibitors of 14-3-3 zeta/Bad binding, primary screen, biochemical, TR-FRET, bovine 14-3-3 zeta; AID 781, 2007; TR-FRET 14-3-3zeta/Dy647-pBad peptide displacement, 1 h; 14-3-3 protein zeta/delta (Bos taurus), P63103; 0.71% of 220,000 active; inhibition, % at 21.7 µM;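 active = inhibition above about 70%, limit read from the data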;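 note: 0% = full 14-3-3 plus peptide FRET controls and 100% = background without 14-3-3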
Target sequence (P63103 whole entry, looked up): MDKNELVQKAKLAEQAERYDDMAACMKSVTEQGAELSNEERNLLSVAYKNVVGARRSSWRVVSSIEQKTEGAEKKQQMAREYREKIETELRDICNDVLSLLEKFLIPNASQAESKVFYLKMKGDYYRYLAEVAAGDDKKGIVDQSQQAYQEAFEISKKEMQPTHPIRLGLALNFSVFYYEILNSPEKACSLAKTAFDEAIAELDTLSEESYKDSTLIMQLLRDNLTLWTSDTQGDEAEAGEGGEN
NCF1 inh = p47phox/p22phox peptide binding inhibitors, primary screen, biochemical, uHTS, NADPH oxidase regulatory subunit; Neutrophil cytosol factor 1 (Homo sapiens), P14598; fluorescence polarization, 2 h; inhibition, % at 24.7 µM; 0.53% of 220,000 active; AID 1274, 2008;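 active = inhibition above about 30%, limit read from the data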;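 note: 0% = p47phox with labelled peptide and 100% = labelled peptide alone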
Bim-Mcl-1 = inhibitors of Bim peptide binding to Mcl-1, primary screen, biochemical, bead-based flow cytometry, multiplex. AID 1009, 2008. Induced myeloid leukemia cell differentiation protein Mcl-1 (Homo sapiens), Q07820. 0.1% of 190,000 active. Bim peptide-Mcl-1 binding. inhibition, % at 10 µM; in the data active = inhibition above about 40%;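 note: 0% = no compound tracer wells and 100% = peptide blocker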
Target sequence (Q07820 whole entry, looked up): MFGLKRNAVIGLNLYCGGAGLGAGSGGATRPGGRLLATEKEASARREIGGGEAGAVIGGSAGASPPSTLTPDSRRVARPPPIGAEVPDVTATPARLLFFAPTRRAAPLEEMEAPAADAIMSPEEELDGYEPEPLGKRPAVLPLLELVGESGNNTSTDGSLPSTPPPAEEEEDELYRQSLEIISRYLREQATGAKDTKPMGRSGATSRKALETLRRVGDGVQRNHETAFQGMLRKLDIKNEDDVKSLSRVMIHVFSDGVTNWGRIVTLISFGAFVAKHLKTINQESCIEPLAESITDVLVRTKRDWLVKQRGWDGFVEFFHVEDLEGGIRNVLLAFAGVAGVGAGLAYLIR
Mcl1 Noxa PPI = Mcl-1/Noxa binding inhibitors, primary screen, biochemical, TR-FRET, 1536-well; AID 1022, 2008; Induced myeloid leukemia cell differentiation protein Mcl-1 (Homo sapiens), Q07820; inhibition, % at 21.7 µM; 1.5% of 220,000 active; TR-FRET Mcl-1/Noxa peptide binding, 2 h;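 active = compounds that cut the protein-peptide binding signal by more than 50% relative to plate controls in a single-dose test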;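 note: His-tagged Mcl-1 with rhodamine Noxa BH3 peptide and terbium anti-His antibody; 0% = Mcl-1 plus Noxa peptide wells and 100% = peptide-only wells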
Mcl1-Bid inh = Mcl-1/Bid binding inhibitors, primary screen, biochemical, TR-FRET, 1536-well | 0.97% of 220,000 active | TR-FRET Mcl-1/Bid-Dy647 peptide binding | Induced myeloid leukemia cell differentiation protein Mcl-1 (Homo sapiens), Q07820 | inhibition, % at 21.7 µM;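 active = compounds that cut the binding signal by more than half at the single screening dose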;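 note: His-tagged Mcl-1 with europium anti-His antibody binding Bid BH3 peptide; 0% = Mcl-1 plus peptide wells and 100% = peptide-only wells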
An asterisk follows results filed as active; nt = not tested or not shown; + = active, no number; [ ] = another dose, or the depositor's remark.

SMILES	14-3-3 Bad inh	NCF1 inh	Bim-Mcl-1	Mcl1 Noxa PPI	Mcl1-Bid inh
Brc1c(NC2=NCCN2)ccc2nccnc12	0	-2	0	59*	2
O=C(N/N=C/c1cc(Br)c(Br)o1)c1ccc2c(c1)OCCO2	31	-35	nt	57*	-10
CN(C)c1ccc(NC(=O)COC(=O)c2cc(Cl)ccc2[N+](=O)[O-])cc1	-12	-10	-3	54*	-46
O=C(O)c1cccc(-n2cccc2/C=C2\NC(=O)N(Cc3ccc(F)cc3)C2=O)c1	40	-26	-2	12	-54
Cc1cc(C)cc(-n2c(SCC(=O)NCc3ccc4c(c3)OCO4)nc3ccccc3c2=O)c1	2	-21	-6	10	-83
C/C=C(\C)CN1CCN(c2ccccc2F)CC1	13	-3	-5	25	53*
Cc1ccc(C(=O)Nc2nc3nc(-c4ccccc4)cc(=O)n3[nH]2)cc1	7	-1	1	8	-3
CN1C=C/C(=C\c2cc[n+](C)c3ccccc23)c2ccccc21	26	-3	2	85*	1
O=C(CN1CCN(c2ccc(O)cc2)CC1)Nc1cc([N+](=O)[O-])ccc1Cl	49	25	2	99*	-2
Cc1ccc2cc(C#N)c(SCC(=O)NCc3ccco3)nc2c1	-14	-31	0	24	-7
O=C(c1ccc(Cl)cc1)c1c[nH]c(C(=O)NNc2ccccc2)c1	-3	29	1	-2	-19
Cc1ccc(S(=O)(=O)n2nc(C)cc2C)cc1	-7	43*	-4	14	0
Cc1[nH]n(-c2ccccc2)c(=O)c1/C=N/NC(=O)C(C)C	-26	-23	-2	-37	-62
OC(CNC1CCCc2ccccc21)COc1ccc2ccccc2c1 (stereo not drawn)	40	-12	-2	44	52*
C#CCn1c(=NC(=O)c2sc3ccccc3c2Cl)sc2cc(S(N)(=O)=O)ccc21	77*[fluorescence artefact?]	-46	-4	-32	-21
CCCCCOc1ccc(NS(C)(=O)=O)cc1	-5	-7	1	-7	-12
Cc1ccc(S(=O)(=O)Nc2ccccc2C(=O)NCc2cccnc2)cc1	10	1	0	66*	12
O=[N+]([O-])c1ccc2c(OCc3nnc(-c4ccccc4Br)o3)ncnc2c1	8	-8	nt	61*	6
CSc1ccccc1NC(=O)CN(C1CCCCC1)S(C)(=O)=O	10	-17	-1	0	-7
O=C(NC1CCCc2ccccc21)c1ccc2c(c1)OCO2 (stereo not drawn)	-10	-4	-3	-5	-14
CCN(CC)CCNC(=O)/C(=C/c1cn(CC)c2ccccc12)NC(=O)c1cc(OC)c(OC)c(OC)c1	-8	-6	2	16	-52
COc1ccc(NS(=O)(=O)c2cccc(NC(=O)CCC(=O)c3ccc(Cl)cc3)c2)cc1	1	-13	-1	-8	96*
Cc1cc2ncc(S(=O)(=O)c3ccccc3)c(N)n2n1	-4	-9	0	16	-24
CCCCC(c1nnnn1C1CCCC1)N1CCN(C2CCCC2)CC1 (stereo not drawn)	68	-6	0	11	-3
Cc1ccc(N(CC(=O)NCCSc2ccccn2)S(C)(=O)=O)cc1	8	-15	-1	10	-28
SMILES	14-3-3 Bad inh	NCF1 inh	Bim-Mcl-1	Mcl1 Noxa PPI	Mcl1-Bid inh
CCNC(=O)COC(=O)c1cc(-c2ccc(OC)cc2)nc2ccccc12	5	-21	-6	9	-6
CO/N=C/NC(=O)c1ccc([N+](=O)[O-])c(CS(=O)(=O)c2ccc(Cl)cc2)c1	30	-2	-1	65*	-7
O=[N+]([O-])c1cccc(C2Nc3cccc4cccc(c34)N2)c1	-17	-15	-3	50	-19
O=C1C2CC=C(Cl)CC2C(=O)N1CCCCCCN1C(=O)C2CC=C(Cl)CC2C1=O (stereo not drawn)	11	-28	1	55*	-27
N=C(N)SCc1cn(-c2ccccc2)nc1-c1ccc(Br)cc1	75*	54*	1	20	-19
O=C(O)CC(NC(=O)C(c1ccccc1)c1ccccc1)c1cccc([N+](=O)[O-])c1 (stereo not drawn)	-4	0	nt	5	-11
Nc1[nH]n(-c2ccccc2)c(=O)c1N=Nc1ccccc1[N+](=O)[O-]	12	-5	3	60*	40
Oc1cc2c(cc1O)C1c3ccc(O)c(O)c3OCC1(O)C2 (stereo not drawn)	27	-62	8	82*	-65
NNC(=S)Nc1cc(S(=O)(=O)N2CCOCC2)ccc1N1CCOCC1	94*	-11	0	7	-45
Cc1cc(C)c2c(=O)[nH]c(SCc3ccccc3)nc2n1	-3	-3	-8	3	-19
CCOc1ccc(NS(=O)(=O)c2ccc(NC(=O)c3cccnc3)c(OC)c2)cc1	6	5	-2	9	-19
N#C/C(=C(/O)COC(=O)CCc1ccc(S(=O)(=O)N2CCOCC2)cc1)c1nc2ccccc2[nH]1	-7	-48	3	62*	-24
Cc1cc(=O)oc2c(CN3CCCCC3)c(O)c(Cl)cc12	73*[fluorescence artefact?]	-4	0	0	8
O=C(O)c1cccc(S(=O)(=O)N2CCSCC2)c1	77*	-5	-9	-3	16
COC(=O)c1cccc(NC(=S)NCc2ccc(Cl)cc2)c1	-14	-6	-6	9	-17
CC(=C\C(=O)O)/C(=C/c1ccc(C)o1)C(=O)O	-3	-7	-7	13	-21
CCn1nc(C)c(CNCc2cn[nH]c2-c2cc3ccccc3o2)c1C	3	-10	nt	-5	-17
COc1ccc(OCc2nnc(SC(C)C(=O)Nc3nccs3)n2-c2ccccc2)cc1 (stereo not drawn)	0	36*	-1	12	-5
O=C(NCCc1ccccc1)c1ccc2nc(-c3ccco3)c(-c3ccco3)nc2c1	18	-14	8	103*	56*
Cc1nn(Cc2ccc(Cl)cc2)c(C)c1NC(=O)CSc1nc2c(c(C(F)(F)F)n1)CCc1ccccc1-2	35	45*	0	-10	42
COc1ccccc1C(=O)NNC(=O)CCCN1C(=O)/C(=C/c2cccs2)SC1=S	12	-100	-5	52*	35
COc1ccc(NC(=O)C(C)N2C(=O)c3ccccc3C2=O)cc1S(=O)(=O)N1CCOCC1 (stereo not drawn)	0	-9	0	5	-19
Cc1ccc(C(=O)OCC(=O)c2cc(C)n(CC3CCCO3)c2C)cc1 (stereo not drawn)	-9	59*	1	15	-13
CCOc1cc(/C=C2\SC(=O)N(CC(=O)Nc3ccccc3F)C2=O)cc([N+](=O)[O-])c1O	-2	-6	0	32	-13
